Experimental data reported in PubChem BioAssay AID1259415 (National Center for Advancing Translational Sciences (NCATS), 2018).
Out of some 410,000 compounds screened, about 18,000 (4.4%) were called active. Roughly 7% stayed inconclusive and do not appear here. No stated cut-off is given here; in the data, active means activity change below about -60%; inconclusive means no clear call, values can overlap the other calls; inactive means above about -39%. Shown is part of a subset that was picked to be rich in actives.

Test: qHTS Assay for inhibitors of the human cytomegalovirus (HCMV)
Details: HFF cells, HCMV-luciferase reporter, 72 h; at 57.5 µM; stronger effect = lower value
Outline: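 Luciferase read-out from HCMV-luciferase-infected HFFs (MOI 1 PFU/cell) 72 h post infection at 37C; compounds added after 16 h cell attachment; activity normalized between buffer-only basal and Salinomycin (10uM) inhibitor controls.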
On the % scale 0 is the no-effect control and ±100 the full control effect.

Row | Compound | activity change, negative = inhibition
1 | CCOc1ccccc1CNCc1c(C(=O)O)c(C)n(Cc2ccc(C)cc2)c1C | 2.89% (inactive)
2 | Cc1ccc(/C=N/NC(=O)COc2ccccc2-c2ccccc2)cc1 | -81.9% (active)
3 | O=c1cc(O)c(-c2cccc(C(F)(F)F)c2)c(Cl)[nH]1 | -14.8% (inactive)
4 | Cc1c(CNC(C)c2ccccc2)c(C(=O)O)c(C)n1Cc1c(F)cccc1Cl (stereo unspecified) | -11% (inactive)
5 | Cc1cccc(NC(=O)CN(c2ccc(C(C)C)cc2)S(=O)(=O)c2c(C)nn(C)c2C)c1C | -17.9% (inactive)
6 | CN(CC(=O)NCc1ccc(Cl)cc1)S(=O)(=O)c1cccs1 | -18.2% (inactive)
7 | N/C(=N\OC(=O)CCc1ccccc1)c1ccc(Cl)cc1 | 10.6% (inactive)
8 | Cc1cc(C)c(NC(=O)Cn2c(SCC(=O)NCc3ccccc3)nc3ccccc32)c(C)c1 | -0.705% (inactive)
9 | COc1nc(OC)nc(N(C)CCO)n1 | -12.6% (inactive)
10 | Cc1ccc2[nH]c(=O)c(CC=C(Cl)Cl)c(C)c2c1 | -11.6% (inactive)
11 | O=[N+]([O-])c1ccc(NCCCO)c(C(F)(F)F)c1 | -8.02% (inactive)
12 | O=c1c2ccccc2ncn1CCc1ccncc1 | 16.6% (inactive)
13 | CCn1c(/C=C/c2ccc([N+](=O)[O-])o2)nc2ccccc2c1=O | -99.1% (active)
14 | CCOc1ccccc1C(=O)NC1(C(F)(F)F)NC(=O)N(CCc2ccc(OC)c(OC)c2)C1=O (stereo unspecified) | -4.49% (inactive)
15 | CN(C(=O)c1ccc2c(c1)N(Cc1cccc(Cl)c1)C(=O)c1ccccc1S2=O)C1CCCCC1 (stereo unspecified) | -63.4% (active)
16 | Cn1cnc(S(=O)(=O)Nc2ccc3c(c2)OCCO3)c1 | 30.3% (inactive)
17 | COC(=O)Cc1[nH]n(-c2nc3ccccc3s2)c(=O)c1C(C)=Nc1ccc(OC)cc1 | -94.3% (active)
18 | O=C(NCc1ccncc1)C(=O)NCc1ccco1 | -17.8% (inactive)
19 | CCOc1cc(C(=O)OCC(=O)Nc2cccc(C)c2)ccc1OCC(=O)N1CCOCC1 | -3.23% (inactive)
20 | O=C(CSc1nc2ccccc2o1)N1CCN(c2ccccc2)CC1 | -78.3% (active)
21 | O=C(CSc1nnc(CNC(=O)c2ccccc2)n1-c1ccc(F)cc1)Nc1ccccc1F | -5.45% (inactive)

Row | Compound | activity change, negative = inhibition
22 | Cc1ccc(C(O)c2nnc(Nc3cccc(Oc4ccccc4)c3)s2)cc1 (stereo unspecified) | -5.85% (inactive)
23 | O=C(CCNC(=O)c1ccc(Cl)cc1)NC1CCCc2ccccc21 (stereo unspecified) | -82% (active)
24 | Clc1ccc2c(c1)C1=C(C(c3ccncc3)O2)C(c2ccc(Br)cc2)n2ncnc2N1 (stereo unspecified) | -78.3% (active)
25 | COc1ccc(S[C@]2(c3nc(C)no3)CC(=O)N(C(=O)C3CC3)[C@@H]2c2ccc(OC)cc2)cc1 | -16.8% (inactive)
26 | Cc1ccnc(NC(=O)c2ccc(NC(=O)c3ccco3)cc2)c1 | -84.7% (active)
27 | CCc1ccc(NS(=O)(=O)c2ccc3[nH]cc(C(=O)NCCc4cccc(C)c4)c(=O)c3c2)cc1 | 93.7% (inactive)
28 | CSc1nc(N(C)NC(=O)c2cccc(C)c2)c2ccccc2n1 | -87.3% (active)
29 | CCOC(=O)C1(S(=O)(=O)c2ccc(Cl)cc2)CCN(Cc2ccccc2)CC1 | -98.6% (active)
30 | COc1ccccc1Oc1ccc(S(=O)(=O)Nc2cccnc2)cc1 | -79.4% (active)
31 | CCN(C(=O)COC(=O)c1c(C)nn(-c2ccccc2)c1Cl)c1c(N)n(Cc2ccccc2)c(=O)[nH]c1=O | -3.2% (inactive)
32 | COc1ccc(Cn2c(C(=O)O)c(CNCCc3cccs3)c3ccc(OC)cc32)cc1 | -4.9% (inactive)
33 | COC(=O)c1ccccc1NC(=O)c1cc(-c2ccccc2O)no1 | -14.2% (inactive)
34 | COc1cc(OC)cc(C(=O)Nc2cc3nn(-c4ccccc4)nc3cc2Cl)c1 | 99.1% (inactive)
35 | C[C@@H]1CC[C@@]2(OC1)O[C@H]1C[C@H]3[C@@H]4CC=C5C[C@@H](O)[C@H](O)C[C@]5(C)C4CC[C@]3(C)[C@H]1[C@@H]2C (stereo partly specified) | -70.9% (active)
36 | CC(=O)Nc1cc(C(=O)NCc2ccc(F)cc2Cl)ccc1Sc1ccc(Cl)cc1 | 5.5% (inactive)
37 | CCN(CCCNC(=O)Cn1ncc2c3ccccc3n(C)c2c1=O)Cc1ccccc1 | -7.87% (inactive)
38 | CCn1c(=O)c(=O)n(CC)c2cc(N3CCCCC3)c(NC(=O)c3cccc(F)c3)cc21 | -12.9% (inactive)
39 | CCOc1cccc(CC(=O)N2CCc3c([nH]c4ccccc34)C2c2ccc(F)cc2)c1OCC (stereo unspecified) | -33.4% (inactive)
40 | OC(COc1ccc(CN2CCSCC2)cc1)CN1CCCCC1 (stereo unspecified) | 0% (inactive)
41 | N#Cc1ccc(C(c2nnnn2CCc2ccccc2)N2CCCCCC2)cc1 (stereo unspecified) | -31.2% (inactive)
42 | CCC(=O)Nc1cccc(-c2nc3cc(C)ccc3o2)c1 | 103% (inactive)

Row | Compound | activity change, negative = inhibition
43 | O=C(Nc1cc(C(F)(F)F)ccc1Cl)c1cc2nc(-c3ccc4c(c3)OCO4)cc(C(F)(F)F)n2n1 | 4.65% (inactive)
44 | Cc1cc(C)nc(-n2ncc3c2CC(c2ccc(C(C)C)cc2)CC3=O)n1 (stereo unspecified) | -22.8% (inactive)
45 | COc1ccc(CCNCc2c(-c3ccccc3)n(C)c3ccccc23)cc1 | -5.91% (inactive)
46 | Cc1ccc(S(=O)(=O)NCc2nc3nc(C)cc(C)n3n2)cc1 | 14.6% (inactive)
47 | CCCS(=O)(=O)N1CCC(n2c(C(F)(F)F)nc3cccnc32)CC1 | -21.7% (inactive)
48 | Cn1c2ccccc2c(=O)c2c(=O)n(Cc3ccco3)c(COc3ccccc3)nc21 | -81.5% (active)
49 | COc1ccccc1N(C)S(=O)(=O)c1ccc(Cl)c(C(=O)Nc2ccncc2)c1 | -67.6% (active)
50 | CC(C)c1ccc(NC(=O)c2cc(S(=O)(=O)N3CCc4ccccc4C3)ccc2F)cc1 | 3.74% (inactive)
51 | CCC[C@H]1CCCC/C=C\CCCC(=O)OCCN1C(=O)OC(C)(C)C | -71.3% (active)
52 | COc1ccccc1C(=O)OCc1cc(=O)n2nc(-c3cccs3)sc2n1 | 7.8% (inactive)
53 | CCOc1cc(N2CCOCC2)c(OCC)cc1NC(=O)COc1cccc2cccnc12 | -104% (active)
54 | Cc1cccc(-n2ncc(C(=O)N3CCC(C)CC3)c2C2CCN(C(=O)OC(C)(C)C)CC2)c1 | 0% (inactive)
55 | CC(C)Oc1ccc(/C=N/NC(=O)c2nnn(-c3nonc3N)c2CN(C)C2CCCCC2)cc1 | 7.96% (inactive)
56 | CC(C)(C)c1ccc(OC(=O)N2CCCCC2)cc1 | 29.6% (inactive)
57 | CC(=O)N1c2ccc(S(=O)(=O)NCCC(=O)N(C)C3CCCCC3)cc2CC1C (stereo unspecified) | -39.5% (inactive)
58 | Cc1cccc(OCCNC(=S)NC(=O)c2cccnc2)c1 | -37.9% (inactive)
59 | CC(=O)c1nn(-c2ccc(OC(F)(F)F)cc2)nc1Nc1ccccc1 | -19.8% (inactive)
60 | CCOCCn1ccc2c(OCC(=O)NCc3ccc(C)cc3)cccc2c1=O | 22.4% (inactive)
61 | Cn1cccc1Cc1nnc(SCC(=O)NCc2ccc3c(c2)OCO3)n1CCc1ccccc1 | -7.07% (inactive)
